From PubChem BioAssay
In the library only some 3.5% were active in any assay of this set; here they are far more common.
MITF primary – blocks human microphthalmia-associated transcription factor | hit rate 0.91% among 650,000 | AlphaScreen MITF homodimerization, bead proximity signal | inhibition, % at 2.6 µM | O75030 | AID 1259374; in the data active = inhibition above about 50%;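 also: 0% = vehicle wells with protein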
FBW7 activator – activators of human E3 ligase FBW7; AlphaScreen FBW7–phospho-cyclin E peptide binding, activator screen; Q969H0; AID 1259310; normalized activity (activation), % at 26.1 µM; hit rate 0.13% among 650,000; in the data active = normalized activity above about 1.9%;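 also: purified mutant Fbw7 with reduced substrate affinity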
Target sequence (Q969H0 whole entry, looked up): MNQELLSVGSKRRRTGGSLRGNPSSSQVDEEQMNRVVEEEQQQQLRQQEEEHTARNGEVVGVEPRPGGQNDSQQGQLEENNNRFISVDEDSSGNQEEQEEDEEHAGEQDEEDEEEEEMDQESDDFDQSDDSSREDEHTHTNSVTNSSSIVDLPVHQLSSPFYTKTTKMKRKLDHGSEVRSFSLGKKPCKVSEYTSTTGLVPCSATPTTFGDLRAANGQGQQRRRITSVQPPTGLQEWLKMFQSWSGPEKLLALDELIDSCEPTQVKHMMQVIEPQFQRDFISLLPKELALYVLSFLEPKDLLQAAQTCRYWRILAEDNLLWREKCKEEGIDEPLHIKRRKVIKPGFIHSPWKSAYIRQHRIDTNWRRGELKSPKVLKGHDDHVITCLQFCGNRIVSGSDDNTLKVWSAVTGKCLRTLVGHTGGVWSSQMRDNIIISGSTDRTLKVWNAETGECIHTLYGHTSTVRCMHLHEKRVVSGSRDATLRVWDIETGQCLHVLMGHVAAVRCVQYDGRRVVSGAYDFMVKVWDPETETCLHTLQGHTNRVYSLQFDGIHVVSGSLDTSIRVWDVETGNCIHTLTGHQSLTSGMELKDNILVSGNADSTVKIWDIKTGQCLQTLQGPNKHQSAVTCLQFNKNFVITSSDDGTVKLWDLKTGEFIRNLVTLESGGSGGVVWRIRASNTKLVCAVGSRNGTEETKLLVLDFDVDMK
GPR151 ag – human GPR151 activation; PathHunter beta-arrestin GPR151 cells, luminescence; activation, % at 11.2 µM; hit rate 1% among 650,000; in the data active = activation above about 4.9%;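 also: 0% = median of compound wells and 100% = cells with positive control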
TEAD-YAP inh – TEAD-YAP interaction inhibition | HEK-TIYL cells, TEAD-Gal4/YAP UAS-luciferase luminescence | AID 1259422 | inhibition, % at 9.12 µM | hit rate 1.4% among 640,000; in the data active = inhibition above about 32%;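 also: 0% = median of test compound wells and 100% = reference inhibitor wells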
An asterisk follows results filed as active; ! = repeats disagree.

SMILES | MITF primary | FBW7 activator | GPR151 ag | TEAD-YAP inh
C=CCOC(=O)c1[nH]c2c(c1C)C(=O)CC(c1cccs1)C2 (configuration not stated) | -9 | 0 | 1 | 49*
CN(Cc1ccn[nH]1)C(=O)c1ccc(OC2CCN(C(=O)C3CC3)CC2)cc1 | 13 | 0 | 0 | -7
NC(=O)c1ccc(-c2nc(NCc3cccc(C(F)(F)F)c3)c3ncn(-c4ccccc4)c3n2)cc1 | -14 | 0 | 1 | 5
Cc1nn(C)c(C)c1-c1cc(NCc2ccccc2)nc(N)n1 | 8 | 0 | 0 | 1
Cc1ccc(/C=N/NC(=O)c2ccc3c(c2)OCO3)c(O)c1 | 7 | 0 | 1 | 56*
CCn1c2ccccc2c2cc(CN3CCN(C(=O)c4ccccc4)CC3)ccc21 | 23 | 0 | 0 | -1
Oc1ccc(-c2cnc(-c3ccc(O)cc3)nc2)cc1 | 4 | 0 | -2 | 95*
CC(C(=O)OCC(=O)c1ccc(Br)cc1)N1C(=O)C2C3CCC(C3)C2C1=O (configuration not stated) | 4 | 0 | -2 | -16
O=C1CC(c2ccc3c(c2)OCCCCO3)Oc2ccccc21 (configuration not stated) | 0 | 0 | 0 | 59*
CN(C)c1ccc(C2NC(=O)c3ccccc3N2)cc1 (configuration not stated) | 1 | 0 | -4 | 56*
COc1cc(C(=O)/C=C/Nc2ccc(I)cc2)cc(OC)c1OC | -1 | 0 | 2 | 36*
O=C(CN1C(=O)c2ccccc2C1=O)N1CCN(c2ccc(F)cc2)CC1 | 26 | 2.0* | -2 | -3
OCc1ccc(OCc2ccccc2F)cc1 | -4 | 0 | -4 | -11
COc1ccc(-c2cnc3ccc(NCc4ccc5c(c4)OCO5)nn23)cc1 | -9 | 0 | -1 | 36*
CCc1ccc(NC(=O)CN2CCN(CC)C(=O)C2=O)cc1 | 0 | 0 | -1 | 5
Cc1ccc(C(C[N+](=O)[O-])c2c[nH]c3ccccc23)o1 (configuration not stated) | 0 | 0 | -1 | 54*
O=C(/C=C/Nc1ccc([N+](=O)[O-])cc1Br)c1ccccc1 | 7 | 0 | -1 | 43*
Cc1ccc(NC(=O)/C(=C\c2ccc([N+](=O)[O-])o2)NC(=O)c2ccc(Cl)cc2)cc1 | 15 | 0 | 0 | 0
O=C(/C=C/c1ccco1)NC(=S)Nc1cccnc1 | 19 | 0 | -1 | -3
Cc1ccc(/C=C/C(=O)Nc2sc3c(c2C(N)=O)CCC(C)C3)o1 (configuration not stated) | 7 | 0 | 0 | -29
O=[N+]([O-])c1ccc(S(=O)(=O)Nc2cccc3ccccc23)cc1 | 17 | 0 | 0 | 12
CC(C)n1cnc2c(NCc3ccccc3)nc(Nc3ccc(-n4ccnc4)cc3)nc21 | 14 | 0 | 3 | -6
OCCNc1nc(Nc2ccc(C(F)(F)F)cc2)nc2c1ncn2-c1ccsc1 | -18 | 0 | 1 | 15
Cc1cc(=O)oc2c1ccc1onc(C)c12 | 5 | 1 | -1 | 9
Cc1ccc(C(=O)Cn2c(C(=O)OCCO)cc3ccccc32)cc1 | 13 | 0 | -1 | 34*
SMILES | MITF primary | FBW7 activator | GPR151 ag | TEAD-YAP inh
COC(=O)c1ccc2nc(-c3cccc(N)c3)cn2c1 | 0 | 0 | -9 | 78*
O=c1cc(CNCc2cccs2)c2cc3c(cc2o1)CCC3 | 0 | 0 | -2 | 45*
Cc1ccc(C2=NNC(c3ccc(O)cc3O)S2)cc1 (configuration not stated) | 10 | 1 | -1 | 80*
CCOCCOC(=O)C1=C(C)NC2=C(C(=O)CC(c3ccc(OC)cc3)C2)C1c1cc(Br)c(O)c(OCC)c1 (configuration not stated) | 0 | 0 | -1 | 6
CC1CN(c2ncn(-c3ccc(Nc4ncc5ccc(-c6cnn(C)c6)c(Cl)c5n4)cc3)n2)CC(C)O1 (configuration not stated) | 21 | 0 | 0 | 57*
COc1ccc2nc(C)cc(Nc3ccc(Oc4ccc(Cl)cc4)c(Cl)c3)c2c1 | 0 | 0 | 0 | 44*
COc1cc(OC)c(OC)cc1CN(C)C1CCN(C)CC1 | 25 | 0 | 0 | -4
Cc1cc(C)n(CCNc2nncc(-c3ccc4c(c3)OCO4)n2)n1 | 2 | 0 | 0 | 28
O=C(c1ccncc1)N1CCC(Oc2ccc(Cl)cn2)CC1 | 13 | 1 | 0 | 8
Fc1ccc(Nc2nc3nonc3nc2Nc2ccccc2F)cc1 | -2 | 0 | 3 | 83*
COCCn1c(C)cc(C(=O)CSc2ccc(Cl)cc2)c1C | -9 | 0 | -3 | 88*
COc1ccc(Cl)cc1C(=O)N1CCN(c2ccccc2)CC1 | 0 | 0 | -1 | 50*
COc1cccc(/C=C2\CN(C)C/C(=C\c3cccc(OC)c3OC)C2=O)c1OC | 17 | 0 | 0 | 33*
N#CCNC(=O)CCCCCN1C(=O)c2ccccc2C1=O | 1 | 0 | 0 | -12
COc1ccc(C2N(c3ccccc3)C(=O)N3CCCN23)cc1 (configuration not stated) | -25 | 0 | 4 | 2
Cc1cc2ccccn2c1C(=O)c1ccc(S(=O)(=O)N2CCCC2)cc1 | 4 | 0 | 4 | 3
COc1ccc(S(=O)(=O)Nc2cccc(-c3ccc4nncn4n3)c2)cc1F | 15 | 1 | 0 | 45*
Cc1ccc2c3c(ccc2n1)NC1=C(C(=O)CCC1)C3c1ccccc1C (configuration not stated) | 4 | 0 | 1 | 2
CCOC(=O)C1=C(C)N=c2s/c(=C/c3ccc(F)cc3)c(=O)n2C1c1ccc(OC)cc1OC (configuration not stated) | 13 | 1 | 1 | 2
CN(CCO)c1nc(-c2ccccc2)c2cc(Br)ccc2n1 | -16 | 0 | -1 | -4
COCCNC(=O)/C(C#N)=C/c1cc(C)n(-c2sc(C)c(C)c2C#N)c1C | -2 | 0 | 0 | 51*
COC(=O)c1c(C(=O)c2ccc(F)cc2)[nH]c2ccccc12 | 0 | 0 | 0 | 50*
COc1cccc(N2CCN(c3c(-c4ccc(C)cc4)c(=O)c3=O)CC2)c1 | 0 | 0 | 3 | 66*
C/C=C/COC(=O)C1=C(C)NC(=O)NC1c1ccc(Cl)cc1Cl (configuration not stated) | 5 | 0 | 0 | 64*
c1ccc(-n2cnc3c(NCc4nc5ccccc5[nH]4)nc(Nc4ccc5ncccc5c4)nc32)cc1 | 1 | 23* | -3 | 16
COc1ccccc1NC(=O)N1CCC(C(=O)Nc2cc(C)cc(C)c2)CC1 | -8 | 0 | 1 | 0
CCOC(=O)c1ccccc1NC(=O)Cn1c(-c2nonc2N)nc2ccccc21 | 2 | 0 | 0 | 52*
